High-throughput results as filed in PubChem BioAssay.
An excerpt weighted towards active compounds, which were near 19% of everything screened.
DT40 TDP1 no CPT – qHTS for Inhibitors of human tyrosyl-DNA phosphodiesterase 1 (TDP1): qHTS in cells in absence of CPT; Potency, µM (titrated, usually from 46.2 µM), for inactives: top-dose activity change, negative = growth inhibition, most hits filed as inhibitors; hit rate 15% among 420,000; AID 686978, 2013; DT40 Tdp1-/- hTDP1 cells, no CPT, ATP luminescence, 48 h; note: nearly all actives have a fitted effect of over 55% in size
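A cellular qHTS used chicken DT40 cells lacking endogenous Tdp1 but carrying stably transfected human TDP1. Compounds were applied without camptothecin, and cell growth kinetics were judged by ATP-dependent luminescence after ≥48 hr.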
HT1080NT lethal – kills 2HG-producing HT-1080-NT fibrosarcoma cells; hit rate 1.6% among 360,000; Potency, µM (titrated, usually from 46.1 µM), for inactives: top-dose activity, negative = less viability, actives largely listed as cytotoxic; HT-1080-NT fibrosarcoma viability, CellTiter-Glo ATP luminescence, 48 h;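 note: NT is the 2HG producing partner of a matched IDH1 knockdown line; 0% = DMSO-treated cells and -100% = media-only wells without cells; nearly all actives have a fitted effect of over 55% in size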
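A 48-hour cytotoxicity screen used HT-1080-NT cells plated 2 hours before compound delivery. ATP-based CellTiter-Glo luminescence measured viability, normalized to DMSO and no-cell controls.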
HT1080 IDH1KD tx – HT-1080 IDH1 knockdown cell toxicity (counter line). Potency, µM (top dose mostly 46.1 µM), inactives show at the top dose activity, negative = toxicity, most hits filed as cytotoxic. HT-1080 IDH1 knockdown viability, ATP luminescence, 48 h. hit rate 2% among 360,000;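 note: 0% = DMSO wells and -100% = cell-free medium wells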
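Viability of IDH1-knockdown HT-1080 fibrosarcoma cells was assessed by CellTiter-Glo after 48 h at 37 °C with titrated compound; concentration-effect curves were classified by fit quality and response size.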
DT40 TDP1 CPT – DT40-hTDP1 cell growth loss with CPT. Potency, µM (top dose mostly 46.2 µM), inactives show at the highest dose activity change, negative = growth inhibition, actives largely listed as inhibitors. hit rate 12% among 420,000. chicken DT40 Tdp1-/-;hTDP1 cells + 20 nM CPT, ATP luminescence, 48 h. AID 686979; note: nearly all actives have a fitted effect of over 55% in size
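Chicken DT40 Tdp1-/- cells complemented with human TDP1, 400 cells/well, exposed to compounds plus 20 nM camptothecin for at least 48 h at 37 C; viability read as ATP content by CellTiter-Glo luminescence.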
KB-V1 MDR tox – kills drug-selected multidrug resistant KB-V1 cells | KB-V1 MDR cells viability, CellTiter-Glo, 72 h | Potency, µM (highest dose often 46.1 µM), usual class: cytotoxic | hit rate 3.4% among 400,000; note: nearly all actives have a fitted effect of over 60% in size
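Cytotoxicity toward P-gp-expressing KB-V1 cells was determined as loss of CellTiter-Glo luminescence after 72 h at 37 degrees C. Compounds were tested in quantitative HTS format across a concentration range, with curves fitted to normalized data.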
KB-3-1 tox – kills parental KB-3-1 adenocarcinoma cells | KB-3-1 viability, CellTiter-Glo ATP luminescence, 72 h | Potency, µM (top dose mostly 46.1 µM), most hits filed as cytotoxic | hit rate 1.4% among 400,000 | AID 1347075; note: nearly all actives have a fitted effect of over 60% in size
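Here the drug-naive KB-3-1 line serves as comparator for MDR sub-line selectivity; cells received compound titrations, 72 h at 37 °C, then CellTiter-Glo readout.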
Active calls of the source: *; ! = not confirmed by another sample; [ ] = another dose, or the depositor's remark. Calls come from the whole dose curve; as a rule, active = well fitted curve in the direction sought with a large enough effect; inconclusive = small, poorly fitted or top-dose-only effect, or another doubt; inactive = no such curve, though single readings can be large; an effect the other way counts as inactive or inconclusive. Unless noted, % is set by controls: 0 for no effect and ±100 for the full control effect; potency is the fitted concentration of half-maximal effect.

What do the screens show for `COc1ccccc1CNC(=O)COC(=O)c1ccc(C)c(S(=O)(=O)N2CCCCC2)c1`?
DT40 TDP1 no CPT: 9%; HT1080NT lethal: 6%; HT1080 IDH1KD tx: 11%; DT40 TDP1 CPT: -3%; KB-V1 MDR tox: inactive; KB-3-1 tox: inactive

How did CC(=O)Nc1ccc(OCC(O)CN2CCN(c3cccc(Cl)c3)CC2)cc1 (stereo unspecified) do in these assays?
DT40 TDP1 no CPT: -2%; HT1080NT lethal: 0%; HT1080 IDH1KD tx: -4%; DT40 TDP1 CPT: -9%; KB-V1 MDR tox: 16µM*; KB-3-1 tox: inactive

What do the screens show for `O=C(C1CC(=O)N(c2ccccc2F)C1)N1CCOCC1` (stereo unspecified)?
DT40 TDP1 no CPT: -8%; HT1080NT lethal: 5%; HT1080 IDH1KD tx: 0%; DT40 TDP1 CPT: 21%; KB-V1 MDR tox: inactive; KB-3-1 tox: inactive

How did COc1cc2nc(Cl)nc(N3CCOCC3)c2cc1OC do in these assays?
DT40 TDP1 no CPT: inconclusive; HT1080NT lethal: -5%; HT1080 IDH1KD tx: -11%; DT40 TDP1 CPT: inconclusive; KB-V1 MDR tox: inconclusive; KB-3-1 tox: inactive

What do the screens show for `CN1CCc2c(n(CC(O)CN3C(=O)c4ccccc4S3(=O)=O)c3ccccc23)C1=O` (stereo unspecified)?
DT40 TDP1 no CPT: -9%; HT1080NT lethal: 4%; HT1080 IDH1KD tx: 5%[9.24 µM]; DT40 TDP1 CPT: 5%; KB-V1 MDR tox: inactive; KB-3-1 tox: inactive

How did CC(=O)NCCCNC(=S)NCCCN(Cc1ccc(Cl)cc1)c1ccc(Br)cn1 do in these assays?
DT40 TDP1 no CPT: inconclusive; DT40 TDP1 CPT: inconclusive; KB-V1 MDR tox: inactive; KB-3-1 tox: inactive

How did CC(C)CCNS(=O)(=O)c1ccc(N2CCCCS2(=O)=O)cc1 do in these assays?
DT40 TDP1 no CPT: 9.2µM*; DT40 TDP1 CPT: 12µM*; KB-V1 MDR tox: inactive; KB-3-1 tox: inconclusive

What do the screens show for `Cn1c2ccccc2c(=O)c2cc(C#CC3(O)CCCCC3)ccc21`?
DT40 TDP1 no CPT: inconclusive; HT1080NT lethal: -1%; HT1080 IDH1KD tx: -9%; DT40 TDP1 CPT: 16µM*; KB-V1 MDR tox: inconclusive; KB-3-1 tox: inconclusive

What do the screens show for `Cc1ccc(Cl)cc1-c1cc(C(=O)Nc2ccc(F)cc2)[nH]n1`?
DT40 TDP1 no CPT: 21µM*; HT1080NT lethal: inconclusive; HT1080 IDH1KD tx: inconclusive; DT40 TDP1 CPT: 23µM*; KB-V1 MDR tox: inconclusive; KB-3-1 tox: inconclusive

Results for Cc1ccc(-c2cc(=O)[nH]c3ccccc23)cc1 ?
DT40 TDP1 no CPT: 7.3µM*; HT1080NT lethal: -26%; HT1080 IDH1KD tx: -25%; DT40 TDP1 CPT: 9.2µM*; KB-V1 MDR tox: inactive; KB-3-1 tox: inactive

What do the screens show for `COc1ccccc1CNC(=O)CCCn1c(=O)c2ccccc2n(Cc2ccc(F)cc2)c1=O`?
DT40 TDP1 no CPT: inconclusive; DT40 TDP1 CPT: 16µM*; KB-V1 MDR tox: inactive; KB-3-1 tox: inactive

What do the screens show for `Cc1cc(C)nc(SCC(=O)Nc2ncc(Cc3cccc(Cl)c3Cl)s2)n1`?
DT40 TDP1 no CPT: 18µM*; HT1080NT lethal: 3%; HT1080 IDH1KD tx: -4%; DT40 TDP1 CPT: 23µM*; KB-V1 MDR tox: inconclusive; KB-3-1 tox: inactive

What do the screens show for `Cn1cc(CN2CCC(C(=O)Nc3cccc(-c4cccc(F)c4)c3)CC2)cn1`?
DT40 TDP1 no CPT: inconclusive; HT1080NT lethal: 21µM*; HT1080 IDH1KD tx: 23µM*; DT40 TDP1 CPT: inconclusive; KB-V1 MDR tox: inactive; KB-3-1 tox: inactive

What do the screens show for `Cc1ccc2c(Cl)c(C(=O)NCC(c3ccco3)N3CCCC3)sc2c1` (stereo unspecified)?
DT40 TDP1 no CPT: inconclusive; HT1080NT lethal: 0%; HT1080 IDH1KD tx: -2%; DT40 TDP1 CPT: 18µM*; KB-V1 MDR tox: inactive; KB-3-1 tox: inactive

Results for N#Cc1cccnc1N1CCN(C(=O)c2ccc3c(c2)S(=O)(=O)c2ccccc2C3=O)CC1 ?
DT40 TDP1 no CPT: inconclusive; HT1080NT lethal: -4%; HT1080 IDH1KD tx: -6%; DT40 TDP1 CPT: 26µM*; KB-V1 MDR tox: inactive; KB-3-1 tox: inactive

How did CC(C)NCC(O)COc1cccc2ccccc12 (stereo unspecified) do in these assays?
DT40 TDP1 no CPT: 16µM*!; DT40 TDP1 CPT: 16µM*!; KB-V1 MDR tox: inactive; KB-3-1 tox: inactive

How did COc1ccc(Nc2nnc(SC(C(=O)Nc3cc(C)ccc3C)c3ccccc3)s2)cc1 (stereo unspecified) do in these assays?
DT40 TDP1 no CPT: 21µM*; HT1080NT lethal: 2%; HT1080 IDH1KD tx: -1%; DT40 TDP1 CPT: inconclusive; KB-V1 MDR tox: inactive; KB-3-1 tox: inactive

What do the screens show for `CN(Cc1nc2ccccc2c(=O)[nH]1)C(=O)c1cccc(NC(=O)c2cccs2)c1`?
DT40 TDP1 no CPT: inconclusive; HT1080NT lethal: 11%; HT1080 IDH1KD tx: -1%; DT40 TDP1 CPT: inconclusive

What do the screens show for `Cc1ccc(NC(=O)c2ccc(NCCCN3CCC(C)CC3)c([N+](=O)[O-])c2)c(C)c1`?
DT40 TDP1 no CPT: 16µM*; HT1080NT lethal: inconclusive; HT1080 IDH1KD tx: -13%; DT40 TDP1 CPT: inconclusive; KB-V1 MDR tox: inactive; KB-3-1 tox: inactive

Results for Cc1ccc(OCC(=O)Nc2nc(C)c(Cl)cc2Cl)c([N+](=O)[O-])n1 ?
DT40 TDP1 no CPT: 7%; HT1080NT lethal: 0%; HT1080 IDH1KD tx: 14%; DT40 TDP1 CPT: -12%; KB-V1 MDR tox: inactive; KB-3-1 tox: inactive

How did CCN(CC)C(=O)c1cccc(-c2csc(C(NC(C)=O)c3cccc(OC)c3)n2)c1 (stereo unspecified) do in these assays?
DT40 TDP1 no CPT: inconclusive; HT1080NT lethal: -8%; HT1080 IDH1KD tx: 6%; DT40 TDP1 CPT: inconclusive; KB-V1 MDR tox: inconclusive; KB-3-1 tox: inactive

Results for S=c1[nH]nc(-c2ccc(Br)cc2)n1-c1ccc2c(c1)OCCO2 ?
DT40 TDP1 no CPT: 18µM*; HT1080NT lethal: -2%; HT1080 IDH1KD tx: -14%; DT40 TDP1 CPT: inconclusive; KB-V1 MDR tox: inactive; KB-3-1 tox: inactive

How did CCOC(=O)[C@@H](NC(=O)CC[C@H]1O[C@@H](n2cc(C)c(=O)[nH]c2=O)C[C@@H]1O)C(C)C do in these assays?
DT40 TDP1 no CPT: -4%; HT1080NT lethal: 7%; HT1080 IDH1KD tx: 2%; DT40 TDP1 CPT: 5%; KB-V1 MDR tox: inactive; KB-3-1 tox: inactive
